Data as given in PubChem BioAssay (NCATS).
Records with an inconclusive call do not appear. The source made the active and inactive calls. The call rests on the fitted dose curve; in most records, active means well fitted curve in the direction sought with a large enough effect; inconclusive means small, poorly fitted or top-dose-only effect, or another doubt; inactive means no such curve, though single readings can be large; an effect the other way counts as inactive or inconclusive.

How the values were obtained:
MCC-13 = assay: qHTS assay to identify novel small-molecules to repurpose for Merkel cell carcinoma treatment (AID 1296009); settings: MCC and control cell lines, CellTiter-Glo viability, 72 h; series mostly up to 46 µM; further: nearly all actives have a fitted effect of over 60% in size
Method in brief: (§1)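 Luminescence from CellTiter-Glo, read 10 min after addition at room temperature, reported viability following a 72 hr, 37 degree celsius treatment with NPC or MIPE compounds in titration; values normalized to plate controls.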

MCC-26 = assay: as above; settings: MCC and control cell lines, CellTiter-Glo viability, 72 h; series mostly up to 46 µM
Method in brief: as §1

MKL-1 = assay: as above; settings: MCC and control cell lines, CellTiter-Glo viability, 72 h; series mostly up to 46 µM
Method in brief: as §1

MKL-2 = assay: as above; settings: MCC and control cell lines, CellTiter-Glo viability, 72 h; series mostly up to 46 µM
Method in brief: as §1

NIH3T3 = assay: as above; settings: MCC and control cell lines, CellTiter-Glo viability, 72 h; at 44.8 µM (top of the series) unless noted
Method in brief: as §1

UISO = assay: as above; settings: MCC and control cell lines, CellTiter-Glo viability, 72 h; series mostly up to 46 µM
Method in brief: as §1

WaGa = assay: as above; settings: MCC and control cell lines, CellTiter-Glo viability, 72 h; series mostly up to 46 µM
Method in brief: as §1

C33A = assay: Primary qHTS to identify gynecologic anti-cancer compounds using libraries of approved drugs and bioactive compounds (AID 1345084); settings: Gynecologic cancer cell panel viability, ATPlite luminescence, 48 h; series mostly up to 57.5 µM; further: nearly all actives have a fitted effect of over 55% in size
Method in brief: (§2)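 48 h compound exposure at 37 C, 5% CO2; five-point qHTS. ATPlite luminescence readout of cell ATP.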

CAOV3 = assay: as above; settings: Gynecologic cancer cell panel viability, ATPlite luminescence, 48 h; series mostly up to 57.5 µM
Method in brief: as §2

CASKI = assay: as above; settings: Gynecologic cancer cell panel viability, ATPlite luminescence, 48 h; series mostly up to 57.5 µM
Method in brief: as §2
On the % scale 0 is the no-effect control and ±100 the full control effect.

NCCCNCCSP(=O)(O)O
inactive: activity change, negative = cytotoxicity (MCC-13) 18.6% [at 9.22 µM] | activity change, negative = cytotoxicity (MCC-26) 11.5% [at 9.22 µM] | activity change, negative = cytotoxicity (MKL-1) 15.3% [at 9.22 µM] | activity change, negative = cytotoxicity (MKL-2) 7.98% [at 9.22 µM] | outcome (NIH3T3) inactive [at 9.27 µM] | activity change, negative = cytotoxicity (UISO) -0.378% [at 9.22 µM] | activity change, negative = cytotoxicity (WaGa) 14.2% [at 9.22 µM] | activity change, negative = cytotoxicity (C33A) 4.43% [at 11.6 µM] | activity change, negative = cytotoxicity (CAOV3) 4.48% [at 11.6 µM] | activity change, negative = cytotoxicity (CASKI) 0.847% [at 11.6 µM]

CC(=O)[C@@]1(O)CC[C@H]2[C@@H]3CCC4=CC(=O)CC[C@]4(C)[C@H]3CC[C@@]21C
inactive: Potency (MCC-13) | Potency (MCC-26) | Potency (MKL-1) | Potency (MKL-2) | Potency (UISO) | Potency (WaGa) | Potency (C33A) | Potency (CAOV3) | Potency (CASKI)

CC(C(=O)O)c1ccc(CC2CCCC2=O)cc1 (centres undefined)
inactive: Potency (MCC-13) | Potency (MCC-26) | Potency (MKL-1) | Potency (MKL-2) | Potency (UISO) | Potency (WaGa) | Potency (C33A) | Potency (CAOV3) | Potency (CASKI)

CC(C)NNC(=O)c1ccncc1
inactive: Potency (MCC-13) | Potency (MCC-26) | Potency (MKL-1) | Potency (MKL-2) | outcome (NIH3T3) | Potency (UISO) | Potency (WaGa) | Potency (C33A) | Potency (CAOV3) | Potency (CASKI)

CC(C)(Oc1ccc(CCNC(=O)c2ccc(Cl)cc2)cc1)C(=O)O
inactive: Potency (MCC-13) | Potency (MCC-26) | Potency (MKL-1) | Potency (MKL-2) | outcome (NIH3T3) | Potency (UISO) | Potency (WaGa) | Potency (C33A) | Potency (CAOV3) | Potency (CASKI)

C[C@H](CS)C(=O)N1CCC[C@H]1C(=O)O
inactive: Potency (MCC-13) | Potency (MCC-26) | Potency (MKL-1) | Potency (MKL-2) | Potency (UISO) | Potency (WaGa) | Potency (C33A) | Potency (CAOV3) | Potency (CASKI)

C[N+](C)(C)CCOC(=O)CCC(=O)OCC[N+](C)(C)C
inactive: Potency (MCC-13) | Potency (MCC-26) | Potency (MKL-1) | Potency (MKL-2) | outcome (NIH3T3) | Potency (UISO) | Potency (WaGa) | Potency (C33A) | Potency (CAOV3) | Potency (CASKI)

CC(=O)Nc1nnc(S(N)(=O)=O)s1
inactive: Potency (MCC-13) | Potency (MCC-26) | Potency (MKL-1) | Potency (MKL-2) | outcome (NIH3T3) | Potency (UISO) | Potency (WaGa) | Potency (C33A) | Potency (CAOV3) | Potency (CASKI)

CC(C)(C)NCC(O)c1cc(O)cc(O)c1 (centres undefined)
inactive: Potency (MCC-13) | Potency (MCC-26) | Potency (MKL-1) | Potency (MKL-2) | Potency (UISO) | Potency (WaGa) | Potency (C33A) | Potency (CAOV3) | Potency (CASKI)

CN(C)C/C=C(/c1ccc(Br)cc1)c1cccnc1
inactive: Potency (MCC-13) | Potency (MCC-26) | Potency (MKL-1) | Potency (MKL-2) | outcome (NIH3T3) | Potency (UISO) | Potency (WaGa) | Potency (C33A) | Potency (CAOV3) | Potency (CASKI)

CC(N=C(NC#N)Nc1ccncc1)C(C)(C)C (centres undefined)
inactive: Potency (MCC-13) | Potency (MCC-26) | Potency (MKL-1) | Potency (MKL-2) | Potency (UISO) | Potency (WaGa) | Potency (C33A) | Potency (CAOV3) | Potency (CASKI)

OCCN1CCN(CCCN2c3ccccc3C=Cc3ccccc32)CC1
inactive: Potency (MCC-13) | Potency (MCC-26) | Potency (MKL-1) | Potency (MKL-2) | outcome (NIH3T3) | Potency (UISO) | Potency (C33A) | Potency (CAOV3) | Potency (CASKI)

CC1=NS(=O)(=O)c2cc(Cl)ccc2N1
inactive: Potency (MCC-13) | Potency (MCC-26) | Potency (MKL-1) | Potency (MKL-2) | outcome (NIH3T3) | Potency (UISO) | Potency (WaGa) | Potency (C33A) | Potency (CAOV3) | Potency (CASKI)

NS(=O)(=O)c1cc2c(cc1Cl)NC(C1CC3C=CC1C3)NS2(=O)=O (centres undefined)
inactive: Potency (MCC-13) | Potency (MCC-26) | Potency (MKL-1) | Potency (MKL-2) | Potency (UISO) | Potency (WaGa) | Potency (C33A) | Potency (CAOV3) | Potency (CASKI)

CCCCOCCOCCOCc1cc2c(cc1CCC)OCO2
inactive: Potency (MCC-13) | Potency (MCC-26) | Potency (MKL-1) | Potency (MKL-2) | Potency (UISO) | Potency (WaGa) | Potency (C33A) | Potency (CAOV3) | Potency (CASKI)

NC(=O)c1ncn([C@@H]2O[C@H](CO)[C@@H](O)[C@H]2O)c1O
inactive: Potency (MCC-13) | Potency (MCC-26) | Potency (MKL-1) | Potency (MKL-2) | Potency (UISO) | Potency (WaGa) | Potency (C33A) | Potency (CAOV3) | Potency (CASKI)

C[C@]12C=CC(=O)C=C1CC[C@H]1[C@@H]3C[C@@H](O)[C@](O)(C(=O)CO)[C@@]3(C)C[C@H](O)[C@@]12F
inactive: Potency (MCC-13) | Potency (MCC-26) | Potency (MKL-1) | Potency (MKL-2) | outcome (NIH3T3) | Potency (UISO) | Potency (WaGa) | Potency (C33A) | Potency (CAOV3) | Potency (CASKI)

CC(=O)OCC1=C(C(=O)O)N2C(=O)[C@@H](NC(=O)Cc3cccs3)[C@H]2SC1
inactive: Potency (MCC-13) | Potency (MCC-26) | Potency (MKL-1) | Potency (MKL-2) | outcome (NIH3T3) | Potency (UISO) | Potency (WaGa) | Potency (C33A) | Potency (CAOV3) | Potency (CASKI)

CCCCNc1ccc(C(=O)OCCN(C)C)cc1
inactive: Potency (MCC-13) | Potency (MCC-26) | Potency (MKL-1) | Potency (MKL-2) | outcome (NIH3T3) | Potency (UISO) | Potency (WaGa) | Potency (C33A) | Potency (CAOV3) | Potency (CASKI)

NC(=O)c1cn(Cc2c(F)cccc2F)nn1
inactive: Potency (MCC-13) | Potency (MCC-26) | Potency (MKL-1) | Potency (MKL-2) | Potency (UISO) | Potency (WaGa) | Potency (C33A) | Potency (CAOV3) | Potency (CASKI)

CSc1ccc(C(=O)c2[nH]c(=O)[nH]c2C)cc1
inactive: Potency (MCC-13) | Potency (MCC-26) | Potency (MKL-1) | Potency (MKL-2) | outcome (NIH3T3) | Potency (UISO) | Potency (WaGa) | Potency (C33A) | Potency (CAOV3) | Potency (CASKI)

OC(CCN1CCCCC1)(c1ccccc1)C1CCCCC1 (centres undefined)
inactive: Potency (MCC-13) | Potency (MCC-26) | Potency (MKL-1) | Potency (MKL-2) | Potency (UISO) | Potency (WaGa) | Potency (C33A) | Potency (CAOV3) | Potency (CASKI)
